Abs 340nm = absorbance at 340 nm | AID 708 | 65,000 tested, under 10 active | compound absorbance at 340 nm, fold over control | fold change at 10 µM;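 active = at 10 µM dose, initial 340 nm absorbance at least 2 fold that of control wells; inactive = change under 2 fold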;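 also: initial absorbance extrapolated from kinetic A340 decline of NADH oxidation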
DPM-DC inhibit = S. pneumoniae DPM-DC inhibition | purified DPM-DC, PK/LDH coupled NADH fluorescence | calls only at 10 µM | hit rate 0.49% among 65,000;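 active = the 320 compounds with the highest percent inhibition in the single-dose primary screen, excluding strongly autofluorescent ones, cut at about 32% in these data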;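 also: kinetic rate of NADH fluorescence loss reporting ADP formed by the decarboxylase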
NADH enzymes = inhibitors of enzymes used to reach an NAD/NADH endpoint; coupled PK/LDH NADH assays, four targets; IC50, µM (top dose mostly 10 µM); hit rate 0.02% among 65,000;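 active = single-dose screening hits from any of four coupled enzyme assays that gave an IC50 when retested across doses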;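 also: the DPM-DC format reads NADH fluorescence rather than 340 nm absorbance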
Spn PMK inh = S. pneumoniae PMK inhibition. purified PMK, PK/LDH-coupled NADH absorbance 340 nm. hit rate 0.49% among 65,000. inhibition, % at 10 µM;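 active = top-ranked compounds by inhibition in the single 10 µM screen, taking a fixed number of the strongest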
Spn MK inh = inhibitors of Streptococcus pneumoniae mevalonate kinase; purified MK, PK/LDH-coupled NADH absorbance 340 nm; inhibition, % at 10 µM; hit rate 0.48% among 65,000; AID 555;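 active = ranked among the strongest by inhibition in the single 10 µM screen, a fixed top-ranked set picked for dose follow-up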
Autofluor 339 = intrinsic fluorescence of library compounds, ex339/em460 – biochemical, MLSMR library, data from DPM-DC assay, artefact control, profiling panel | AID 709 | fluorescence fold increase at 10 µM | hit rate 5.5% among 65,000 | compound autofluorescence, ex339/em460 nm, NADH buffer; hits give high values; 1 = no-compound wells, NADH background;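 active = at 10 µM, mean starting fluorescence two-fold or more over control wells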;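 also: signal is the first read of a kinetic run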
A number is an active result; - = inactive; . = not tested or not shown; + = active, no number. Hits are enriched below; roughly 6.8% of the tested compounds scored in any of these assays.

SMILES	Abs 340nm	DPM-DC inhibit	NADH enzymes	Spn PMK inh	Spn MK inh	Autofluor 339
Cc1cccn2c(=O)c3cc(C#N)c(=O)n(-c4c(C)n(C)n(-c5ccccc5)c4=O)c3nc12	-	-	-	-	-	-
Fc1ccc2c(Cl)c(-c3nnc(-c4cccs4)o3)sc2c1	-	.	-	-	-	3.6
COc1ccc2[nH]c(=O)c(CN(CC3CCCO3)C(=O)Nc3ccc(F)cc3)cc2c1 (centres undefined)	-	-	-	-	-	2.3
Cc1cccc(NS(=O)(=O)c2cccc3cccnc23)n1	-	-	-	-	-	-
COc1cccc(C(=O)OCc2ccccc2C#N)c1O	-	-	-	-	-	-
O=C(Cn1c(N2CCN(c3ccccc3)CC2)nc2ccccc21)c1ccccc1	-	-	-	-	-	-
COCCn1c(SCC(=O)Nc2cccc(C(=O)OC)c2)nc2ccccc2c1=O	-	-	-	-	-	-
CCc1nnc(NC(=O)C2CCN(c3nc(C)cc(C)n3)CC2)s1	-	-	-	-	-	-
c1ccc2c(c1)nc(N1CCOCC1)c1c3ccccc3[nH]c21	-	.	-	-	-	3.6
CCN(Cc1ccncc1)C(=O)c1cccs1	-	-	-	-	-	-
Cc1ccc(-c2cc3nc(C)cc(NCc4ccco4)n3n2)cc1	-	-	-	-	-	3.3
Cc1ccc2cc3cc(C(=O)NCCCN4CCCCCC4)oc3nc2c1	-	.	-	-	-	5.1
CN(C)c1ccc(-c2nn3c(C4CCCCC4)nnc3s2)cc1	-	-	-	-	-	2.5
C=CCNC(=O)C(C#N)c1nc2ccccc2nc1N1CCCCCC1 (centres undefined)	-	.	-	-	-	2.3
COc1ccc(-c2nc3c(n2O)CCCC3=O)cc1OC	-	.	-	-	-	3.5
O=C(NCc1ccc2c(c1)OCO2)c1cc2ncc(Br)cn2n1	-	-	-	-	-	-
COc1ccc2oc(C(=O)C3CC3)c(N)c2c1	-	-	-	-	-	2.1
Cn1c(SCC(=O)Nc2cc(=O)n(C)c(=O)n2C)nnc1C12CC3CC(CC(C3)C1)C2	-	-	-	-	-	-
Cc1c(NC(=O)CC2CC(C)OC2=O)c(=O)n(-c2ccccc2)n1C (centres undefined)	-	-	-	-	-	-
O=C(CC1Sc2ncnn2C1=O)Nc1ccc(Br)cc1 (centres undefined)	-	-	-	-	-	-
O=C(O)CCCNCc1ccccc1F	-	-	-	-	-	-
Cc1nn2c3c(cnc2c1-c1ccccc1)C(=O)CCC3	-	-	-	-	-	-
CCOC(=O)c1[nH]c2ccc(F)cc2c1NC(=O)C(C)N1CCc2cc(OC)c(OC)cc2C1 (centres undefined)	-	-	-	-	-	-
Cn1c(=N)c(S(=O)(=O)c2ccc(F)cc2)cc2c(=O)n3ccccc3nc21	-	.	-	-	-	3.4
COc1ccc(-c2cc3nc(C)c(CCC(=O)N4CCCCC4)c(C)n3n2)c(OC)c1	-	-	-	40	-	-
SMILES	Abs 340nm	DPM-DC inhibit	NADH enzymes	Spn PMK inh	Spn MK inh	Autofluor 339
CC1CCN(c2oc(-c3cccc4ccccc34)nc2C#N)CC1	-	.	-	-	-	3
CCc1cc(=O)oc2c(CN3CCN(C)CC3)c(O)c(Cl)cc12	-	.	-	-	-	2.47
O=C(CCSc1nc(-c2ccco2)cc(C(F)(F)F)n1)N1CCN(c2ccccc2)CC1	-	-	-	-	-	-
CC(=O)N1CCc2cc3nc(C)cc(C)c3cc21	-	.	-	-	-	4.1
O=C(c1cccn2c(=O)c3cc(Cl)ccc3nc12)N1CCN(Cc2ccc3c(c2)OCO3)CC1	-	.	-	-	-	4.9
COc1cc2c(OC)cccc2cc1C(=O)O	-	.	-	-	-	2.9
Cc1noc(C)c1COc1ccc(C(=O)OCc2nnc(-c3ccc(Cl)cc3)o2)cc1	-	-	-	-	-	-
COC(=O)c1[nH]c2cc(OC)c(OC)cc2c1NC(=O)CN1CCN(Cc2ccccc2)CC1	-	.	-	-	-	3.7
CCC(Oc1ccccc1)C(=O)Nc1ccccn1 (centres undefined)	-	-	-	-	-	-
Cc1ccc(-n2nc(C(=O)N3CCN(C)CC3)c3c4ccccc4n(C)c3c2=O)cc1	-	-	-	-	-	-
COc1ccc(CC(=O)Nc2cccc(-c3nnc(-c4ccco4)o3)c2)cc1	-	-	-	-	-	-
O=C(c1cc2nc(-c3ccc(F)cc3)cc(C(F)(F)F)n2n1)N1CCCC1	-	+	-	-	-	-
CCN1CCN(Cc2c(O)ccc3c(=O)c(-c4ccccc4OC)coc23)CC1	-	.	-	-	-	5
O=C(NCc1ccco1)c1cnn2c(C(F)(F)F)cc(-c3cccs3)nc12	-	-	-	-	-	2.3
C=CCn1cc(C(=O)NCCCOC)c(=O)c2cc(S(=O)(=O)N(CC)CC)ccc21	-	-	-	-	-	-
Cc1[nH]c2ccccc2c1C(=O)CN1CCCCC1C (centres undefined)	-	-	-	-	-	-
CC(=O)c1cc2c(cc1NC(=O)c1cc(C)nn1-c1ccccc1)OCO2	-	.	-	-	-	2.2
